FLuc modulator: counter-screen for miR-21 project: firefly luciferase inhibitors or activators; purified FLuc, Km substrates, luminescence inhibition; Potency, µM (series often up to 57.5 µM), for the others: at the top dose activity change, negative = inhibition, most hits filed as inhibitors; 6.9% of 360,000 active;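 note: plate controls were vehicle for no effect and reference inhibitor for full effect; nearly all actives have a fitted effect of over 55% in size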
Target sequence (P08659 whole entry, looked up): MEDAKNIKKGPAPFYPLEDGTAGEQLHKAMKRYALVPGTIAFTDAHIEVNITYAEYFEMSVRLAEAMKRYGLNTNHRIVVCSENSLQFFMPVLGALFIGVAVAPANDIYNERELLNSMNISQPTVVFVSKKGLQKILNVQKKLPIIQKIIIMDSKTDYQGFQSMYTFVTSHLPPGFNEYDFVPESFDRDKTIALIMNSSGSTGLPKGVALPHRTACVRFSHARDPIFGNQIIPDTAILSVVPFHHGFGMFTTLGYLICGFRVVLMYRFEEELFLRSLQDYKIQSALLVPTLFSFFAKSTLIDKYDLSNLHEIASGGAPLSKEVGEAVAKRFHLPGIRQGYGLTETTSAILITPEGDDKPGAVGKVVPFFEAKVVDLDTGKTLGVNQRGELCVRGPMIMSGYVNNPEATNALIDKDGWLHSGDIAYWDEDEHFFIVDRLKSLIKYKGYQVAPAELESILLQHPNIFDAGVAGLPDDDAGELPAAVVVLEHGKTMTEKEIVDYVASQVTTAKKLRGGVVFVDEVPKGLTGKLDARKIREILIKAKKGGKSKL
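Purified P. pyralis luciferase, 10 nM final, with Km-level 10 uM D-luciferin and 10 uM ATP in 50 mM Tris acetate pH 7.5, 10 mM Mg acetate, 0.01% Tween-20, 0.05% BSA; 6-point qHTS titration about 60 µM downward; luminescence read.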
ELG1 genotox: genotoxicity induction in ELG1-luciferase HEK293T cells. Potency, µM (titrated, usually from 46 µM), inactives show top-dose activity change, positive = activation, most hits filed as activators. AID 504466. 1.3% of 330,000 active. HEK293T ELG1-luciferase reporter, luminescence, 16 h; note: % of control where 0% means no effect; nearly all actives have a fitted effect of over 60% in size
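16 hr compound incubation (37 °C, 5% CO2) of HEK293T cells carrying luciferase-tagged ELG1; luciferase then measured by ONE-Glo luminescence after 30 min at RT.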
SMN2 splice up: increases expression of the SMN2 splice variant; 2.8% of 210,000 active; Potency, µM (series often up to 46.1 µM), for the others: at the highest dose activity change, positive = activation, hits mostly activators; HEK293 SMN2-luciferase splicing reporter, luminescence, 30-36 h; note: % of control where 0% means no effect; nearly all actives have a fitted effect of over 55% in size
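HEK293 cells carry an SMN2 minigene-luciferase reporter in which exon 7 inclusion puts luciferase in frame. Cells were seeded at 2000 cells/well, attached for 10-12 hours, then exposed to compounds for 30-36 hours at 37C before ONE-Glo luminescence.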
NPC1 prom act: activators of NPC1 promoter; Huh7 NPC1 promoter luciferase reporter, 24 h; Potency, µM (top dose mostly 9.22 µM), for inactives: at the highest dose activation, usual class: activators; 2.4% of 320,000 active; note: % of control where 0% means no effect; nearly all actives have a fitted effect of over 60% in size
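Luciferase expression driven by the NPC1 promoter was measured in stably transfected Huh7 cells after a 24 h compound incubation, using a luciferase reagent and a luminescence read.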
Rab9 promoter act: activates the Rab9 promoter. Huh7 Rab9 promoter-luciferase reporter, luminescence, 24 h. Potency, µM (doses to about 9.22 µM), without a hit: at the top dose activation, negative = inhibition, hits mostly activators. 2.8% of 320,000 active. AID 485297; note: % of control where 0% means no effect; nearly all actives have a fitted effect of over 60% in size
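Rab9 promoter-driven luciferase in stably transfected Huh7 cells; 1500 cells/well rested 2 h, exposed to compound in DMSO for 24 h at 37 °C, 5% CO2. Luminescence read 10 min after adding luciferase reagent at ambient temperature.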
Active calls of the source: *; ? = inconclusive; / = no result given; [ ] = another dose, or the depositor's remark. An excerpt weighted towards active compounds, which were near 7.4% of everything screened. Calls come from the whole dose curve; as a rule, active = well fitted curve in the direction sought with a large enough effect; inconclusive = small, poorly fitted or top-dose-only effect, or another doubt; inactive = no such curve, though single readings can be large; an effect the other way counts as inactive or inconclusive. Potency is the fitted concentration of half-maximal effect.

SMILES	FLuc modulator	ELG1 genotox	SMN2 splice up	NPC1 prom act	Rab9 promoter act
COC(=O)c1sc2cccc(F)c2c1S(=O)(=O)NCc1ccccc1Cl	-3.5%	/	/	/	/
COc1ccc(CCNC(=O)c2ccc3c(c2)nc2n3CCCCC2)cc1OC	-19.7%	/	/	/	/
COc1ccccc1-c1cc(C(=O)Nc2cccnc2)no1	6.75µM*	18.4µM*	26.7%	?	25.1%
CCCc1cc(=O)oc2cc(C)cc(OCC(=O)Nc3ccccn3)c12	4.0%	1.0%	/	-3.1%	11.7%
COCCN(CC(=O)Nc1cccc(S(=O)(=O)N2CCCC2)c1)Cc1nc2ccccc2c(=O)[nH]1	2.9%	-3.2%	/	-2.2%	-0.9%
Cc1ccc(-c2nc3cccnc3s2)cc1NC(=O)C(C)C	10.7µM*	/	/	/	/
CNC(=S)Nc1ccc(-c2nc3ccc(C)cc3s2)cc1	1.35µM*	?	11.2µM*	0.794µM*	0.398µM*
Cc1ccc(N=Cc2nc(-c3ccco3)oc2O)cc1	4.26µM*	?	12.1%	1.5%	7.8%
CC1CCc2nc(NC(=O)CSc3nc4ccccc4o3)sc2C1 (configuration not stated)	6.75µM*	6.51µM*	-81.4%	?	?
Cn1c(=O)c(=O)n(C)c2cc(NC(=O)c3cccc(F)c3)c(Cl)cc21	-0.4%	/	-2.1%	/	/
Fc1ccc(-n2ncc3c(N4CCN(c5ccccc5F)CC4)ncnc32)cc1	-4.0%	/	/	/	/
CCOc1ccc(C(=O)NC(C)CCc2ccccc2)cc1 (configuration not stated)	-0.5%	1.0%	/	4.9%	7.3%
Cc1ccsc1/C=N/n1cnc2sc(C)c(C)c2c1=O	10.7µM*	6.0%	21.0%	?	?
Nc1cccc2cc(-c3ccccc3)oc12	4.78µM*	?	/	3.98µM*	?
O=S(=O)(Nc1cccc(-c2ccc(N3CCOCC3)nn2)c1)c1ccc(F)c(C(F)(F)F)c1	9.53µM*	/	/	/	/
O=C(NCCc1ccccc1)C(=O)NC1CCCCC1	-1.0%[2.3 µM]	10.5%	57.9%	3.55µM*	3.16µM*
COc1ccc(CCNC(=O)c2ccc3c(c2)c(C)c(C)n3Cc2ccc(F)cc2)c(OC)c1OC	-15.1%	/	/	/	/
NS(=O)(=O)c1ccc(CNC(=O)CNC(=O)c2ccc(F)cc2)cc1	4.7%	-2.3%	/	-6.5%	2.4%
CCOc1ccc(NC(=S)NC(=O)c2c(Br)cnn2C)c([N+](=O)[O-])c1	6.01µM*	1.9%	2.6%	8.4%	16.8%
Cc1ccc(CNS(=O)(=O)c2ccc3c(c2)n(C)c(=O)n3C)cc1	0.4%	-1.7%	/	-11.2%	-5.8%
CC(OC(=O)Cn1ccccc1=O)C(=O)Nc1cc(Cl)cc(Cl)c1 (configuration not stated)	/	-1.1%	/	/	/
CN1CCCC1CCNc1ccc2c(=O)c3ccccc3oc2c1 (configuration not stated)	10.7µM*	?	/	?	?
CCCCC[C@H](O)/C=C/[C@H]1CCC(=O)[C@@H]1CCCCCCC(=O)N1CCCCC1CO (some centres not stated)	2.0%	-12.5%	/	-0.9%	-5.6%
CCc1cc2c(=O)c(-c3nc(C)cs3)coc2cc1O	1.9µM*	?	/	2.0%	?
Oc1cccc(/C=N/Nc2cccc3cccnc23)c1	0.675µM*	?	/	?	?
SMILES	FLuc modulator	ELG1 genotox	SMN2 splice up	NPC1 prom act	Rab9 promoter act
S=c1nc[nH]c2c1ncn2C1CCCC1	-4.6%	-0.4%	/	1.5%	-0.9%
COc1cccc(NC(=O)Cc2nc(-c3ccccc3)sc2-c2ccc(C)cc2)c1	15.1µM*	1.4%	1.5%	3.1%	8.4%
Cc1ccc(S(=O)(=O)N[C@@H](Cc2ccccc2)C(=O)N2CCC[C@@H]2C(=O)O)cc1	0.5%	-0.1%	/	-6.3%	1.0%
CCOC(=O)c1ccc(N2CCOCC2)c(NC(=O)c2nccnc2C(=O)O)c1	5.7%	-1.2%	/	-3.8%	14.5%
CC(=O)c1sc(N/N=C\c2ccccc2O)nc1C	3.38µM*	6.51µM*	?	?	?
O=C(NNc1nc2cc3c(cc2s1)OCCO3)c1ccccc1	9.53µM*	?	20µM*	?	?
COCCNC(=O)c1cc(-c2ccc3c(c2)OCO3)on1	6.75µM*	?	11.2µM*	1.58µM*	2.51µM*
O=C(N/N=C/c1cccs1)c1ccc2c(c1)OCO2	2.69µM*	9.2µM*	12.6µM*	2.51µM*	1.26µM*
COc1ccc(-n2nnc(C(=O)Nc3ccccc3F)c2N)cc1	2.39µM*	/	7.08µM*	/	/
Cn1c(COc2ccccc2)nnc1SCC(=O)Nc1ccc(N2CCOCC2)cc1	?	13.1%	/	10.4%	2.3%
CC(=O)N1CCCc2cc(S(=O)(=O)N3CCC(C(=O)NCc4ccc(N(C)C)cc4)CC3)ccc21	0.1%	/	/	/	/
O=c1c2c(nc3n1CCCCC3)sc1c(O)c(Br)ccc12	2.69µM*	2.31µM*	15.8µM*	3.98µM*	2.82µM*
O=C(CSC1=NCCS1)Nc1nc2c(s1)CCCC2	16.9µM*	8.3%	29.6%	?	?
CN1C(=O)C2(Oc3ccccc3C3CC(c4ccccc4)=NN32)c2ccccc21 (configuration not stated)	?	0.2%	11.2%	2.8%	-12.4%
CC(=O)Nc1nc2cc3c(cc2s1)OCCO3	7.57µM*	?	/	1.58µM*	1.41µM*
CCC(C)C(NC(=O)c1ccc(Cl)cc1)C(=O)O (configuration not stated)	2.9%[2.3 µM]	0.5%	/	2.1%	1.7%
COc1ccc(-c2nnc(-c3cc4ccccc4oc3=O)o2)cc1	-1.2%	16.1%	?	2.5%	23.6%
C[N+](C)(C)c1ccc([C@H](N)C(=O)O)cc1	/	/	-4.3%[9.22 µM]	/	/
COc1c(C(=O)Nc2ccc(Br)cn2)ccc2ccccc12	5.36µM*	?	/	18.4%	?
O=C(Nc1ccccc1)O/N=C/c1ccccc1Cl	?	15.4%	0.1%	5.7%	-2.9%
O=C(OCC(=O)N1CCN(C(=O)c2ccco2)CC1)c1cn(-c2ccccc2)nc1-c1ccccc1	16.9µM*	-4.1%	-10.7%	1.5%	-3.5%
COc1cc(NC(=O)c2ccc3c(c2)OCCO3)ccc1NC(=O)c1ccco1	3.38µM*	0.6%	/	22.4%	29.4%
O=C(Cn1c(=O)n(Cc2ccc(F)cc2)c(=O)c2sc3ccccc3c21)NCc1ccccc1	1.8%	/	0.2%	/	/
Oc1ccc(-c2nc3c4c(ncn3n2)-c2ccccc2CC42CCCC2)cc1	1.5%	-18.8%	-46.0%	-2.5%	-8.7%
COc1c(O)cc2c(c1O)C(=O)CC(c1ccccc1)O2 (configuration not stated)	9.53µM*	?	/	?	?
Cc1ccccc1OCCOc1cccc(/C=N/NC(=O)Cc2nnc(N)s2)c1	?	-0.5%	5.01µM*	1.58µM*	0.447µM*
